{"source": "ChEMBL document CHEMBL3988442", "about": "“University of Dundee, Small-Polar-MMV Screening Library” (2021)", "note": "Out of some 69,000 compounds screened, about 950 (1.4%) showed an effect of 50% or more. This is one part of a sample in which strong results are shown more often than they occur.", "data": [{"test_system": "Mycobacterium tuberculosis", "assay": "Cornell M. t heat shock assay; note: in the data most compounds retested in dose-response had high values", "format": "functional, organism-based", "parameters": "dose or concentration left out as unconfirmed", "units": {"Percent Effect": "%"}, "values": [{"smiles": "Cc1cccc(CN(Cc2ccccn2)S(=O)(=O)N(C)C)c1", "Percent Effect": -11.53}, {"smiles": "CC(C)CCN1C[C@H]2C[C@H](C(=O)N3CCCC3)[C@@H](C1)O2.O=C(O)C(F)(F)F", "Percent Effect": 37.85}, {"smiles": "c1csc(CCNc2nc(-c3ccncc3)nc3c2CCNCC3)c1", "Percent Effect": 10.45}, {"smiles": "CC(=O)N1N=C(c2ccccc2)OC1C(=O)NCCOc1ccccc1", "note": "(centres undefined)", "Percent Effect": 46.95}, {"smiles": "Cc1cnn(CC2CCCCN2Cc2nc(C)c3ccccc3n2)c1", "note": "(centres undefined)", "Percent Effect": 67.77}, {"smiles": "O=C(O)C(F)(F)F.O=C(c1ccc(F)cc1)N1CC[C@H]2[C@H]1CCN2CC1CC1", "Percent Effect": -18.24}, {"smiles": "CCN(CCn1c(=O)oc2ccccc21)CC1CCOCC1", "Percent Effect": 86.99}, {"smiles": "COc1ccc(CN2C[C@@H]3CC[C@H](C2)N(S(=O)(=O)C2CC2)C3)cc1", "Percent Effect": -4.175}, {"smiles": "Cc1nc2ccccc2nc1CN1CCCC1Cn1cccn1", "note": "(centres undefined)", "Percent Effect": 61.51}, {"smiles": "c1ccc2c(c1)CN(c1ncnc3sc4c(c13)CCNC4)CCO2", "Percent Effect": 1.883}, {"smiles": "Cc1n[nH]c(C(=O)NCc2ccnc(OCC(F)(F)F)c2)c1Br", "Percent Effect": 65.15}, {"smiles": "O=C(c1cccnc1Oc1ccc(Cl)cc1)N1CC[C@@H](O)C1", "Percent Effect": 54.07}, {"smiles": "CC(=O)NCCc1cc2nc(-c3ccncc3)ccn2n1", "Percent Effect": 1.137}, {"smiles": "Cl.c1cnc2[nH]c(C3CCCNC3)c(CN3CCCOCC3)c2c1", "note": "(centres undefined)", "Percent Effect": -14.8}, {"smiles": "Cc1cnn(CC2CN(CCS(C)(=O)=O)CCO2)c1", "note": "(centres undefined)", "Percent Effect": 3.305}, {"smiles": "O=C(O)C(F)(F)F.O=C(O)C(F)(F)F.O=C(O)C(F)(F)F.O=C1CO[C@@H]2CN(Cc3ccncc3)C[C@H]2N1Cc1ccncc1", "Percent Effect": -33.4}, {"smiles": "CNc1cc(CCNC(=O)CC(C)C)nc(-c2ccccn2)n1", "Percent Effect": 36.61}, {"smiles": "CCn1ccc(NC(=O)CN2C(=O)C(C)(C)c3ccccc32)n1", "Percent Effect": -16.77}, {"smiles": "CC(=O)N1C(CN2CCCC2)C[C@@H]2CN(C(=O)c3ccoc3)CC[C@@H]21.O=C(O)C(F)(F)F", "note": "(some centres undefined)", "Percent Effect": -8.828}, {"smiles": "C[C@@H]1CN(C(=O)c2ccc[nH]2)C[C@]12CCN(CCN1CCCC1)C2=O.O=C(O)C(F)(F)F", "Percent Effect": 22.28}, {"smiles": "CC(C)C(NC(=O)Nc1ccc(F)cc1)C(=O)N(C)C", "note": "(centres undefined)", "Percent Effect": 54.32}, {"smiles": "C[C@H]1C(=O)NC[C@H]2CN(CCc3ccccc3)C[C@H]21.O=C(O)C(F)(F)F", "Percent Effect": -3.474}, {"smiles": "COc1cccc(CN2C[C@@H]3COC[C@]3(COCc3ccccn3)C2)c1.O=C(O)C(F)(F)F.O=C(O)C(F)(F)F", "Percent Effect": -27.12}, {"smiles": "Cc1c(Cl)cccc1S(=O)(=O)N1C[C@@H]2CC[C@H](C1)N(C)C2=O", "Percent Effect": -18.96}, {"smiles": "Cc1cnn(CCNCc2csc(C)n2)c1", "Percent Effect": 4.294}, {"smiles": "O=C(c1nn(-c2ccccc2F)cc1O)N1CCCCC1", "Percent Effect": 22.71}, {"smiles": "Cc1ccc(CNC(c2ccc(F)cc2)c2nccn2C)o1", "note": "(centres undefined)", "Percent Effect": 74.11}, {"smiles": "CCN(CC(=O)NC(C)C)C(=O)c1ccc(-c2ccsc2)nc1C", "Percent Effect": -31.64}, {"smiles": "Cc1nc(C2CCCN2Cc2cc(Cl)c3c(c2)OCCO3)no1", "note": "(centres undefined)", "Percent Effect": 57.05}, {"smiles": "Cc1ccc(C(=O)O)cc1-c1cccc(C(C)N(C)C)c1", "note": "(centres undefined)", "Percent Effect": -8.231}, {"smiles": "Cc1nc2c(c(C)c1CC(=O)NCc1cccs1)c(=O)[nH]n2C", "Percent Effect": 11.25}, {"smiles": "CC[C@@H]1N(Cc2ccncc2)CCC[C@]12CCC(=O)N2CCOC.O=C(O)C(F)(F)F.O=C(O)C(F)(F)F", "Percent Effect": -19.31}, {"smiles": "CCC(=O)N1C[C@@H]2CCN(c3cnccn3)C[C@@H]2C1.O=C(O)C(F)(F)F", "Percent Effect": -28.75}, {"smiles": "Cc1nc2c(c(N3CCN(c4ncccc4C(N)=O)CC3)n1)CCNC2", "Percent Effect": 6.854}, {"smiles": "CN(Cc1cccnc1)[C@@H]1CN(C(=O)CC2CC2)[C@@H]2CCCO[C@H]12.O=C(O)C(F)(F)F.O=C(O)C(F)(F)F", "Percent Effect": -21.3}, {"smiles": "CC(=O)N1N=C(c2ccccc2)OC1C(=O)N(C)CCc1ccccc1", "note": "(centres undefined)", "Percent Effect": 0.1011}, {"smiles": "CNC(=O)c1cccc(CNC(C)c2cc(Cl)ccc2OC)c1", "note": "(centres undefined)", "Percent Effect": -13.72}, {"smiles": "CC1N(C)C(=O)COC12CCN(Cc1nccs1)CC2.O=C(O)C(F)(F)F", "note": "(centres undefined)", "Percent Effect": 2.077}, {"smiles": "Cc1cnn(CCNCc2csc(-c3ccc4c(c3)OCO4)n2)c1", "Percent Effect": 93.68}, {"smiles": "Cc1cc(C(F)(F)F)nc(CCNC(C)Cn2nc(C)cc2C)n1", "note": "(centres undefined)", "Percent Effect": 1.181}, {"smiles": "CCC1=N[C@@]2(CC[C@@H]3CN(Cc4ccc(Cl)cc4)C[C@@H]32)C(=O)N1.O=C(O)C(F)(F)F", "Percent Effect": 4.216}, {"smiles": "Cc1cccnc1CN1CCN(c2noc(-c3ccccc3)n2)CC1", "Percent Effect": 100.3}, {"smiles": "CCCc1nnc(C(=O)N(C)Cc2ccc(OC)cc2)o1", "Percent Effect": -0.8003}, {"smiles": "COc1ccc(C2CCCCCN2S(=O)(=O)N(C)C)cc1", "note": "(centres undefined)", "Percent Effect": 68.3}, {"smiles": "Cc1c(-c2cc(C(F)(F)F)nc(N3CCC(N)CC3)n2)cnn1C", "Percent Effect": -8.82}, {"smiles": "Cc1ccc2c(c1)CCC2NCc1c(C)nn(C)c1N1CCOCC1.Cl", "note": "(centres undefined)", "Percent Effect": -16.61}, {"smiles": "CO[C@@H]1CC[C@H]2[C@H]1OCCN2CC1CC1.O=C(O)C(F)(F)F", "Percent Effect": -34.92}, {"smiles": "COCc1ncn2c1CN(C(=O)c1cccc3cccnc13)CC2.O=C(O)C(F)(F)F", "Percent Effect": -14.48}, {"smiles": "O=C(N[C@@H]1CN(Cc2ccoc2)[C@@H]2CCCO[C@@H]21)C1CC1.O=C(O)C(F)(F)F", "Percent Effect": -3.228}, {"smiles": "Cn1ncc2c(NCCC34CCCN3CCC4)nc(C3CCCC3)nc21", "Percent Effect": 90.62}, {"smiles": "CC(=O)N1CC(=O)N(c2ccccc2)CC12CCN(Cc1ccoc1)C2.O=C(O)C(F)(F)F", "note": "(centres undefined)", "Percent Effect": -0.426}, {"smiles": "O=C(CCCNC(=O)NCC1CCCO1)Nc1ccc(Cl)cc1", "note": "(centres undefined)", "Percent Effect": 40.56}, {"smiles": "c1cncc(O[C@H]2COCCN(Cc3c[nH]c4ccccc34)C2)c1", "Percent Effect": 58.82}, {"smiles": "CC(C)c1n[nH]c(C(=O)Nc2cc[nH]n2)c1Br", "Percent Effect": 4.113}, {"smiles": "CN(Cc1cc2cc(F)ccc2[nH]1)c1cc(C2CCCNC2)ncn1", "note": "(centres undefined)", "Percent Effect": 27.99}, {"smiles": "Cc1noc(NC(=O)c2ccccc2)n1", "Percent Effect": 75.22}, {"smiles": "Cc1ccc(CN[C@@H]2COC[C@H]2c2ccc(F)cc2)cc1C.O=C(O)CC(O)(CC(=O)O)C(=O)O", "Percent Effect": -6.111}, {"smiles": "CNC(=O)N1C[C@H]2C[C@H](C(=O)Nc3cccnc3)[C@@H](C1)O2.O=C(O)C(F)(F)F", "Percent Effect": -3.973}, {"smiles": "CC(CNS(N)(=O)=O)Oc1cccc(Cl)c1", "note": "(centres undefined)", "Percent Effect": -31.66}, {"smiles": "COc1ccc(CNC(=O)C2=NN(c3ccc(C)cc3)C(=O)CN2)cc1", "Percent Effect": 24.03}, {"smiles": "Cn1cccc1C(=O)NC[C@]12COC[C@H]1CN(Cc1nccs1)C2.O=C(O)C(F)(F)F", "Percent Effect": -42.54}, {"smiles": "CC(NC(=O)CCn1c(=O)oc2ccccc21)c1ccccn1", "note": "(centres undefined)", "Percent Effect": -6.717}, {"smiles": "CN(CCc1ccccn1)S(=O)(=O)N1CCCC1c1ccco1", "note": "(centres undefined)", "Percent Effect": 16.77}, {"smiles": "CCOc1ccc(CN2CCc3nc4ccsc4c(=O)n3CC2)cc1.Cl", "Percent Effect": 16.23}, {"smiles": "NC(=O)NC(=O)CCN1CCCN(c2nccs2)CC1", "Percent Effect": 91.9}, {"smiles": "O=C(CCN1CCN(c2ccc3nncn3n2)CC1)N1CCCCC1", "Percent Effect": -7.972}, {"smiles": "O=C(O)C(F)(F)F.c1cc(COC[C@H]2CCC[C@]23CNCCO3)ccn1", "Percent Effect": 31.7}, {"smiles": "COCC(=O)N1CCC(=O)N(C2CCCC2)Cc2cc(F)ccc21", "Percent Effect": 44.15}, {"smiles": "Cn1ccc(C(=O)N2CCC[C@]3(C[C@@H](OCc4ccccn4)CO3)C2)n1.O=C(O)C(F)(F)F", "Percent Effect": -3.608}, {"smiles": "CS(=O)(=O)N[C@@H]1CN(C(=O)c2cccnc2)[C@@H]2CCCO[C@@H]21.O=C(O)C(F)(F)F", "Percent Effect": -22.75}, {"smiles": "O=c1cc(C2CCNCC2)nc(CCc2ccccn2)[nH]1", "Percent Effect": 6.043}, {"smiles": "CCOC1COC2(CCN(Cc3ccc(C)cc3)CC2)C1.O=C(O)C(F)(F)F", "note": "(centres undefined)", "Percent Effect": -2.769}, {"smiles": "Cl.NCc1cc(-c2ccccc2)n2nccc2n1", "Percent Effect": -2.564}, {"smiles": "CCN1CCC2(C=C(C(=O)NC3CC3)c3ccccc32)CC1.O=C(O)C(F)(F)F", "Percent Effect": -9.893}, {"smiles": "COc1ccc(CN2CCC(c3cc(O)nc(C)n3)C2)c(OC)c1.O=C(O)CC(O)(CC(=O)O)C(=O)O", "note": "(centres undefined)", "Percent Effect": -19.34}, {"smiles": "CN(C)CC1CSCCCN1C(=O)c1ccsc1", "note": "(centres undefined)", "Percent Effect": -29.65}, {"smiles": "CCN(CC)Cc1ccc(C(=O)N2CCN(CC(C)O)CC2)cc1", "note": "(centres undefined)", "Percent Effect": 9.654}, {"smiles": "COCCn1ccnc1CN(Cc1ccccn1)Cc1sccc1C", "Percent Effect": 88.17}, {"smiles": "Cc1ccc(N2CC[C@@H]3[C@@H]2CCN3C(=O)Cc2cccs2)nn1.O=C(O)C(F)(F)F", "Percent Effect": 1.861}, {"smiles": "CC(=O)Nc1ccc(OCc2noc(C(=O)N3CCCCCC3)n2)cc1", "Percent Effect": 51.07}, {"smiles": "CC(=O)N1CCC2(CCCN2Cc2cnn(C)c2)CC1.O=C(O)C(F)(F)F", "Percent Effect": -13.44}, {"smiles": "O=C(C[S+]([O-])Cc1cccc(Cl)c1)NC1CCCC1", "note": "(centres undefined)", "Percent Effect": -6.776}, {"smiles": "O=C(O)C(F)(F)F.c1cc(CN2CCO[C@H]3[C@H](OCC4CCOCC4)CC[C@@H]32)co1", "Percent Effect": 4.016}, {"smiles": "Cc1nn(-c2cc(Cl)cc(Cl)c2)c(C)c1CCC(=O)O", "Percent Effect": 19.8}, {"smiles": "O=C(NCc1ccccn1)[C@@]12CCO[C@@H]1CCN(C1CCCC1)C2.O=C(O)C(F)(F)F.O=C(O)C(F)(F)F", "Percent Effect": 40.27}, {"smiles": "CCN1CCn2c(C)cnc2C12CCN(C(=O)COC)CC2.O=C(O)C(F)(F)F.O=C(O)C(F)(F)F", "Percent Effect": -13.45}, {"smiles": "Cc1noc(C(C)C)c1C(=O)NCCCN1CCNCC1.Cl", "Percent Effect": 0.9177}, {"smiles": "CCN(CC)S(=O)(=O)N1CCCC1c1cccc(Nc2ncc(C)s2)n1", "note": "(centres undefined)", "Percent Effect": 70.89}, {"smiles": "Cc1ccc2c(n1)N(Cc1cccnc1)CCN(C(=O)C1CC1)C2.O=C(O)C(F)(F)F.O=C(O)C(F)(F)F", "Percent Effect": -27.88}]}]}
